# Tgondii IFNg = T. gondii growth inhibition with IFN-gamma, primary screen, cell-based. actives 3.8% (n = 69,000). AID 1259416, 2018. Toxoplasma gondii growth in IFN-gamma-treated host cells; stronger effect = lower value. activity change, negative = inhibition, % (test concentration not listed); in the data active = activity change below about -70%, passing the limit was not always enough;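 also: host cells are HeLa cells infected with Toxoplasma gondii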
# Numbers stand for hits; – = inactive; ! = not active in a repeat. This excerpt belongs to a sample that is enriched for hits.
SMILES,Tgondii IFNg
CCNC(=O)Cc1ccc(-c2cc(C)ccc2OC)cc1,–
COCCC(=O)N1C[C@H](OCc2ccccn2)[C@@H]2COC[C@@H]21,–
COc1ccc(S(=O)(=O)N(C)C[C@@H]2OCCCC[C@@H](C)Oc3ccc(NC(=O)Cc4ccccc4)cc3C(=O)N([C@@H](C)CO)C[C@H]2C)cc1,–
CCOc1ccc(NC(=O)Cn2c(C)cc(C)nc2=O)cc1,–
CC1c2cccn2CCN1Cc1cn(-c2ccccc2)nc1-c1ccc2c(c1)OCO2 (stereo not drawn),–
CCC(C(=O)N1CSC[C@@H]1C(=O)NCCc1csc(-c2ccccc2)n1)c1ccccc1 (stereo partly drawn),–
Cc1cc(C)n(Cc2nc(-c3ccc(NC(=O)c4ccc(Cl)cc4)cc3)oc2C)n1,–
Cc1ccc(-c2nnc(SCC(=O)c3ccc4c(c3)n(C)c(=O)n4C)n2C)cc1,-98
Cc1ccc(C(=O)N2CCCn3nnc(CN4CCCCC4)c3C2)cn1,–
COC(=O)c1c(NCc2c(C)noc2C)c2ccccc2[nH]c1=O,–
COc1cccc(-c2nc(Cn3c(=O)c4c(C)cc(C)nc4n(C)c3=O)c(C)o2)c1OC,–
CCOc1ccc(-c2cc3c(=O)n(Cc4nc(-c5ccccc5)oc4C)ccn3n2)cc1Cl,–
Cc1ccc(C2c3[nH]c4ccccc4c3CCN2C(=O)c2cc3ccccc3[nH]2)cc1 (stereo not drawn),-78.7
C[C@@H]1CN([C@H](C)CO)C(=O)c2cccc(NC(=O)C3CCOCC3)c2O[C@@H]1CN(C)C(=O)Nc1cccc2ccccc12,–
COc1ccccc1CN1CC[C@H]2[C@@H](CO[C@H]2CC(=O)NC2CC2)C1,–
COc1ccc(C(=O)/C=C2/c3ccccc3CC(C)(C)N2C)cc1,–
CC(C)n1cnc2c(NCC3CC3)nc(C3CCN(C(=O)c4cccc(F)c4F)CC3)cc21,–
COc1ccc(Cl)cc1NC(=O)Cn1ncc2c(N3CCN(c4ccccn4)CC3)ncnc21,-92
COc1ccc(NC2=NC(c3ccc(Cl)cc3)n3c(nc(C)cc3=O)N2)cc1 (stereo not drawn),-86
NCC(=O)Nc1ccc(-c2cccc(C(F)(F)F)c2)cc1F,–
COc1cccc(NC(=O)Cn2c(=O)cc(C(=O)N3CCCC3)c3ccccc32)c1,–
Cn1cc(CN2C[C@H]3CCCO[C@H]3[C@H](NS(C)(=O)=O)C2)cn1,–
CCOc1cccc(C2c3[nH]c4ccccc4c3CCN2C(=O)c2cccc(N(C)C)c2)c1 (stereo not drawn),–
Cc1nc2sccn2c(=O)c1CCN1CCC(=C(c2ccc(F)cc2)c2ccc(F)cc2)CC1,-77!
CCC(CC)C(=O)N1CCC2(CC1)CC(CC(=O)N1CCCC1)c1ccccc12 (stereo not drawn),–
SMILES,Tgondii IFNg
Cc1ccc(Cl)cc1NC(=O)N1CCC2(CC1)Nc1ccccc1-n1cccc12,–
CCn1c(C2CCCN(S(=O)(=O)c3ccc(C)c(C)c3)C2)n[nH]c1=O (stereo not drawn),–
CC(=O)NCc1cccc(-c2ccccc2Cl)c1,–
C[C@H](CO)N1C[C@H](C)[C@@H](CN(C)C(=O)c2cc(-c3ccccc3)on2)OCc2cnnn2CCCC1=O,–
CCOC(=O)c1cnc2ccc(C(=O)OC)cc2c1Nc1ccc2c(c1)OCCO2,-72.4!
Cc1cc(Cl)ccc1NC(=O)Cn1ncc2c(N3CCCCCC3)ncnc21,–
O=C(Nc1ccc2ccccc2n1)c1ccc(Cl)cc1,–
Cc1ccccc1NC(=O)c1cc(-c2cnc(N3CCOCC3)nc2)cn1CC1CC1,–
O=C(CCC1CCCC1)N1CCC2(CC1)Nc1ccc(Cl)cc1-n1cccc12,–
Cc1cccc(-c2ncc(CNCCc3cn4nc(C)sc4n3)cn2)c1,–
CCN(CC)CCCNC(=O)c1ccc(-c2nc(CN3CCN(c4ccccc4)CC3)c(C)o2)cc1,-104
O=C(Cn1ncc2c(N3CCN(c4ccccc4)CC3)ncnc21)Nc1cccc(F)c1,-85
Cc1cc(C)n(Cc2nc(-c3ccc(NC(=O)c4ccc(F)cc4Cl)cc3)oc2C)n1,–
C[C@@H]1CN([C@@H](C)CO)C(=O)c2cc(NS(=O)(=O)c3ccc(Cl)cc3)ccc2O[C@@H](C)CCCCO[C@H]1CN(C)Cc1ccncc1,–
CC(C)OCCCNC(=O)CC1Nc2c3ccccc3nc(=S)n2C1=O (stereo not drawn),–
Fc1ccc(CN2CCC3(CC(Nc4ncc(F)cn4)CO3)C2)cc1 (stereo not drawn),–
Cc1oc(-c2ccc(Cl)cc2)nc1CN1CCCC(C(=O)NC2CCCCCC2)C1 (stereo not drawn),-99.0
O=C(Cn1ncc2c(N3CCN(c4ccccn4)CC3)ncnc21)Nc1ccc(F)cc1Cl,–
COc1cccc(CC(=O)N2CCC3(CC2)Nc2ccc(Cl)cc2-n2cccc23)c1,–
O=C(c1cccc(F)c1)N1CCc2c([nH]c3ccccc23)C1c1cccnc1 (stereo not drawn),-96.3
CC(C)N=C(N)/N=C(\N)Nc1ccc(Cl)cc1,–
CCN(C1CCCCC1)S(=O)(=O)c1ccc(OC)cc1,–
c1ccc(CCNc2nc(-c3nnc(-c4ccccc4)o3)nc3ccccc23)cc1,–
Cc1cnc(CNC(=O)c2c(=O)c3ccc(N4CCCN(C)CC4)nc3n3c2sc2ccccc23)cn1,-81
CCOc1ccc(C2c3[nH]c4ccccc4c3CCN2C(=O)c2cccnc2)cc1 (stereo not drawn),–

# Source: PubChem
